Compounds with a hit are over-represented: about 27% of the library has one in this group of screens.
CYP2C19 inhib = human CYP2C19 inhibition | CYP2C19 Supersomes, luciferin-H EGE luminescence, 30 min | P33261 | AID 778 | 96,000 tested, 21% active | inhibition, % at 5 µM;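 active = CYP2C19 inhibition above a set limit at 5 µM in the primary screen, cut at about 50% in these data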
CYP2C19 act = activators of human cytochrome P450 2C19; AID 1025; recombinant CYP2C19, luciferin-H EGE luminescence; active compounds read high; 0 = fully inhibited enzyme, 1 = untreated enzyme; 96,000 tested, under 10 active; activation factor at 5 µM; P33261;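 active = activation factor of at least 2 at 5 µM in the primary screen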
Cav32 inh = human Cav3.2 channel inhibition, primary screen. Cav3.2-expressing cells, Fluo-4 calcium fluorescence FDSS; active compounds read low. B-score at 10 µM. 100,000 tested, 4% active;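 active = single-dose well whose peak fluorescence ratio is a statistical outlier from its plate by either plate-standardised score or position-corrected B-score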
CYP2C9 act = CYP2C9 (human) activation; P11712; recombinant CYP2C9, luciferin-H conversion, luminescence; active compounds read high; factor 1 = untreated enzyme, 0 = blocked; activation factor at 5 µM; 96,000 tested, 1.4% active; AID 1024;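 active = activation factor of 2 or more for CYP2C9 at a 5 µM dose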
Target sequence (P11712 whole entry, looked up): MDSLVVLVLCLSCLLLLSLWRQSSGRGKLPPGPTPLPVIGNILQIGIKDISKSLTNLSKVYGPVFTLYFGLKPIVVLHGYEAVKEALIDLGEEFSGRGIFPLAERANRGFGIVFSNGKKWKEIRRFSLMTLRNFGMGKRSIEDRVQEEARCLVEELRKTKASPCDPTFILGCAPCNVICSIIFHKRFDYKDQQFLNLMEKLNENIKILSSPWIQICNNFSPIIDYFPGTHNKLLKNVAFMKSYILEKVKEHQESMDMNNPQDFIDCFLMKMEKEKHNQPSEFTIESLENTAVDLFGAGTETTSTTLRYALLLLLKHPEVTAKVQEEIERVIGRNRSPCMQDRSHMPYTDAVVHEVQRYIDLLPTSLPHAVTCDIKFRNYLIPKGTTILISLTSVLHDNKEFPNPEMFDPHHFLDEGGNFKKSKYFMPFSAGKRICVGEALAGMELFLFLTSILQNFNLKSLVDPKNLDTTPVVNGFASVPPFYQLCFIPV
CYP2C9 inh = blocks human cytochrome P450 2C9; CYP2C9 Supersomes, luciferin-H conversion, luminescence; inhibition, % at 5 µM; 96,000 tested, 20% active;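 active = blocking of liver enzyme CYP2C9 beyond about 50% at 5 µM, limit read from the data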
Numbers stand for hits; - = inactive; . = no result given.

SMILES	CYP2C19 inhib	CYP2C19 act	Cav32 inh	CYP2C9 act	CYP2C9 inh
COc1cc(C(c2sc3nc(C)nn3c2O)N2CCc3ccccc3C2)cc(OC)c1OC (stereo not given)	84	-	-	-	-
Cc1cccc(C(=O)CC(=O)c2cc(Cl)ccc2O)c1	-	-	-	-	79
COc1ccc(C2CC(=O)N3CN(c4ccccc4F)CSC3=C2C#N)cc1OC (stereo not given)	-	-	-	-	84
O=C(Oc1cccc(Oc2ccccc2)c1)N1CCOCC1	62.9	-	-	-	-
Cc1nn(Cc2n[nH]c(=S)n2Cc2ccccc2)c(C)c1Cl	53.2	-	-	-	-
CCOc1ccc(C(=O)CN2CCN(S(=O)(=O)c3ccc(Br)cc3)CC2)cc1	-	-	-	-	-
CN1C(=O)CC(N2CCN(CC(=O)N3CCCC3)CC2)C1=O (stereo not given)	-	-	-	-	-
COc1ccccc1-c1cc2ccccc2[nH]1	.	.	-	.	.
COc1cc(NS(=O)(=O)c2ccc(Br)s2)cc(OC)c1	100	-	-5.8	-	96
O=C(Nc1nnc(SCc2ccc(Cl)cc2)s1)c1ccco1	-	-	-	-	-
CSc1nc(NCC(C)C)nc(N2CCOCC2)n1	-	-	-	-	-
CCC(C)[C@H]1CN=C(N)N1CCc1cc(C(F)(F)F)cc(C(F)(F)F)c1 (stereo not given in full)	.	.	-	.	.
COc1ccc(-c2[nH]ncc2/C=N\NS(=O)(=O)c2ccccc2)cc1OC	-	-	.	-	71
Cc1ccc(S(=O)(=O)Cn2nnnc2C(C(C)C)N2CCN(c3nc4ccccc4s3)CC2)cc1 (stereo not given)	.	.	-	.	.
CCOC(=O)c1cnc(SCC(=O)Nc2ccc(N3CCOCC3)cc2)nc1N	-	-	.	-	-
O=C(/C=C/c1ccc(Cl)cc1)NCCSc1ccccc1	-	-	.	-	-
COc1cccc(NC=C2C(=O)OC3(CCCCC3)OC2=O)c1	-	-	-	-	-
Cc1ccc(Cn2c(NS(=O)(=O)c3ccccc3)nc3ccccc32)cc1	-	-	-	-	64
c1ccc(Cn2c(CSc3nnnn3-c3ccccc3)nc3ccccc32)cc1	-	-	-	-	-
CCN(CC)C(=O)Cn1cnc2sc(C(=O)Nc3cc(OC)c(OC)c(OC)c3)c(C)c2c1=O	79	-	-	-	92
CCCNc1nc2c(c(=O)[nH]c(=O)n2C)n1CCc1ccccc1	-	-	-	-	-
O=C(Nc1ccc2c(c1)OCO2)NC1CCN(Cc2ccccc2)CC1	-	-	-	-	-
COc1cc(CNCc2cccs2)ccc1OCc1ccccc1	66.6	-	-	-	-
O=C(NCc1ccccc1)C1=C[C@@H](c2coc3ccccc3c2=O)C[C@@H](OCCCCO)O1	.	.	-	.	.
CCN(CC)C(=O)c1ccc(NS(=O)(=O)c2ccccc2)cc1	82	-	.	-	77
SMILES	CYP2C19 inhib	CYP2C19 act	Cav32 inh	CYP2C9 act	CYP2C9 inh
Cc1[nH]nc(N=CC2=C(O)CC(c3ccco3)CC2=O)c1-c1ccccc1 (stereo not given)	-	-	-	-	61
CCOc1ccc2nc(NC(=O)C3CCN(c4cnccn4)CC3)sc2c1	-	-	.	-	-
CCc1c(C)sc(NC(=O)C2CC2c2ccccc2)c1C(N)=O (stereo not given)	-	-	-	-	-
Cc1cc(C)c(S(=O)(=O)NCCn2ccc3ccccc32)c(C)c1	-	-	-	-	87
CS(=O)(=O)N1CCN(c2ccccc2NC(=O)c2ccc(-c3ccc(Cl)cc3Cl)o2)CC1	-	-	-	-	50.5
COCCCNC(=O)CS(=O)Cc1nc(-c2cccc(OC)c2)oc1C (stereo not given)	-	-	-	-	-
CCOC(=O)c1sc(N)c(C#N)c1CSc1nc2ccc(C)cc2[nH]1	77	-	-	-	76
Cn1c(=O)n(C)c2cc(NS(=O)(=O)c3ccc4c(c3)CCCC4)ccc21	95.3	-	-	-	-
O=C(CSc1nnc(-c2ccccc2)o1)OCc1ccccc1	-	-	-	-	-
O=C(N[C@@H](Cc1ccc(O)cc1)C(=O)O)c1ccncc1	.	.	-	.	.
O=C(Nc1cc(C(F)(F)F)ccc1N1CCOCC1)c1ccc(F)cc1	77	-	-	-	-
COc1cc2ncnc(NCc3ccc(C)cc3)c2cc1OC	63	-	-	-	-
Cn1c(=O)c2c(nc(CN3CCN(c4cccc(Cl)c4)CC3)n2CCc2ccccc2)n(C)c1=O	.	.	-	.	.
COc1ccc(C(=O)CSc2nnc(-c3cnccn3)n2Cc2ccco2)cc1	-	-	-	-	54.4

Screens deposited in PubChem by several laboratories.
